A collection of fitness landscapes (doi:10.1038/s41467-024-54723-y)
The full ranking holds about 18,000 sequences; the median of “TetR repression strength (sort-seq, GFP reporter)” is about 0.23, and the highest 2% start at about 0.68. What follows is part of a selection rich in the highest values, with near analogues and random picks from the rest.

These sequences were tested against TetR (class B, Tn10) (UniProt P04483) (assay: TetR repression strength (sort-seq, GFP reporter) (relative to tetO2 = 1); higher = stronger repression). Conditions: E. coli.
Sequence of TetR (class B, Tn10) (P04483 whole entry): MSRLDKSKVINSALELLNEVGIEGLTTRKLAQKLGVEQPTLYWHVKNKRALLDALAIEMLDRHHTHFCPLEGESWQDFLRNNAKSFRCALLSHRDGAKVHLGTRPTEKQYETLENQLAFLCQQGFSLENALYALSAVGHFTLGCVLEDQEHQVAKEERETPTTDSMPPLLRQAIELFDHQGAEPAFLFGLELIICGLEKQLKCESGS
Outline: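 Three independent transformations of E. coli SIG10-MAX were made with a low-copy plasmid library randomizing eight operator positions between a constitutive promoter and sfGFP, with constitutive TetR. Following 5 h at 37 °C in LB plus 50 µg/mL chloramphenicol, 10^6 cells went through FACS into 13 fluorescence bins, and each bin was sequenced by Illumina. Repression strength was defined as the top bin index plus one minus the read-weighted mean bin, divided by the unaltered operator's value. Averages included only members reaching ≥30 reads in all replicates with a CV ≤0.5.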

Sequence | TetR repression strength
TCCCTATCAGTAAGTGAGA | 0.545
TCCCTAAAAGTTTGAGAGA | 0.334
TCCCATCTAGTGGGGGAGA | 0.318
TCCCGGTCAGTGAAGGAGA | 0.236
TCCCCACTAGTGGCGGAGA | 0.514
TCCCGGGCAGTGATAGAGA | 0.571
TCCCTGTAAGTTGACGAGA | 0.1
TCCCGGTGAGTATCAGAGA | 0.188
TCCCTGTCAGTGCTCGAGA | 0.534
TCCCAGTCAGTGACAGAGA | 0.416
TCCCGCAGAGTATGTGAGA | 0.171
TCCCGTTAAGTTCCTGAGA | 0.721
TCCCGATCAGTGTTAGAGA | 0.556
TCCCGACGAGTAGCAGAGA | 0.486
TCCCGGGCAGTGGGCGAGA | 0.253
TCCCATCGAGTCGGTGAGA | 0.179
TCCCGGGAAGTAGCTGAGA | 0.647
TCCCCATAAGTACAAGAGA | 0.446
TCCCAGCGAGTGACGGAGA | 0.207
TCCCGGCGAGTAGAGGAGA | 0.248
TCCCGGGAAGTCTGGGAGA | 1.24
TCCCCATTAGTGTACGAGA | 0.425
TCCCGGGCAGTCCGCGAGA | 0.163
TCCCTGCGAGTGGAGGAGA | 1.08
TCCCAGGGAGTGGGCGAGA | 0.312
TCCCTCATAGTGGGTGAGA | 0.0921

Sequence | TetR repression strength
TCCCTTCCAGTTCTTGAGA | 0.472
TCCCTCGGAGTCTGCGAGA | 0.522
TCCCTATCAGTGTGAGAGA | 0.919
TCCCACCAAGTGGGTGAGA | 0.139
TCCCGTTCAGTTCCTGAGA | 0.705
TCCCTAGTAGTGATCGAGA | 0.37
TCCCGGGAAGTGTGTGAGA | 0.177
TCCCTGTGAGTGATAGAGA | 0.456
TCCCACCCAGTCAATGAGA | 0.783
TCCCGGGAAGTTACAGAGA | 0.0346
TCCCTATAAGTTATTGAGA | 0.433
TCCCTCAGAGTTGGTGAGA | 1.2
TCCCAGTAAGTAGCCGAGA | 0.0168
TCCCGGGTAGTTCGGGAGA | 0.723
TCCCTTCAAGTGCTCGAGA | 0.24
TCCCACGAAGTGCCTGAGA | 0.486
TCCCAAATAGTGCTTGAGA | 0
TCCCGTCTAGTTCTGGAGA | 0.687
TCCCACCTAGTCTGCGAGA | 0.302
TCCCCCTCAGTTGATGAGA | 0.262
TCCCTTTTAGTGCATGAGA | 0.711
TCCCATTAAGTGATCGAGA | 0.344
TCCCTTTAAGTGCACGAGA | 0.207
TCCCGGTTAGTCGTTGAGA | 0.225
TCCCTGGGAGTCGAAGAGA | 0.196
TCCCCGGGAGTTAATGAGA | 0.517

Sequence | TetR repression strength
TCCCCTTTAGTTGTAGAGA | 0.246
TCCCGTCAAGTGGATGAGA | 0.109
TCCCGTTGAGTCGGCGAGA | 0.157
TCCCGTGTAGTAGGAGAGA | 0.17
TCCCTATCAGTCATCGAGA | 0.747
TCCCCTGTAGTAGGGGAGA | 0.261
TCCCTATCAGTGAAAGAGA | 0.784
TCCCGAGAAGTCCATGAGA | 0.207
TCCCTGTTAGTTTGAGAGA | 0.856
TCCCTGACAGTTGGCGAGA | 0.301
TCCCGAAAAGTGCAGGAGA | 0.26
TCCCGGTGAGTGCGAGAGA | 0.189
TCCCTCTAAGTTAGTGAGA | 0.241
TCCCGTTAAGTTTCTGAGA | 0.302
TCCCGTCAAGTGCATGAGA | 0.315
TCCCCTAGAGTGGGGGAGA | 0.195
TCCCTTTCAGTTTGGGAGA | 0.925
TCCCTACGAGTCCTCGAGA | 1.14
TCCCTTTCAGTAATAGAGA | 0.745
TCCCTGTCAGTGACAGAGA | 0.636
TCCCGGAGAGTAGCGGAGA | 0.287
TCCCTGAGAGTCGTGGAGA | 0.239
TCCCGTCTAGTGCGTGAGA | 0.0665
TCCCCATCAGTTCATGAGA | 0.401
TCCCGCCGAGTAGTCGAGA | 0.18
TCCCGTGCAGTGACCGAGA | 0.709

Sequence | TetR repression strength
TCCCATGCAGTTGGGGAGA | 0.216
TCCCCCAGAGTCGACGAGA | 0.84
TCCCCCGAAGTTAAGGAGA | 0.155
TCCCCCCGAGTAAGTGAGA | 0.278
TCCCGGGGAGTTAATGAGA | 0.944
TCCCTGAGAGTCGATGAGA | 0.237
TCCCAATCAGTGACAGAGA | 0.723
TCCCCTGTAGTCGTAGAGA | 0.344
TCCCCTGTAGTGTTTGAGA | 0.396
TCCCAGACAGTGATAGAGA | 0.384
TCCCTAACAGTTACTGAGA | 0.297
TCCCGATCAGTAGACGAGA | 0.237
TCCCCTCCAGTTCTGGAGA | 0.342
TCCCCGCCAGTGACCGAGA | 0.207
TCCCGGTAAGTCAAGGAGA | 0.397
TCCCTCAGAGTTCCAGAGA | 0.313
TCCCTCAGAGTGCTGGAGA | 0.475
TCCCCTCAAGTTAGCGAGA | 0.742
TCCCTCGGAGTTGGTGAGA | 0.237
TCCCGCCAAGTCCGGGAGA | 0.21
TCCCTAGCAGTCTTCGAGA | 0.495
TCCCTGCGAGTAGTCGAGA | 0.542
TCCCATACAGTGAGTGAGA | 0.176
TCCCACCGAGTGATAGAGA | 1.21
TCCCGTCGAGTGAACGAGA | 0.242
TCCCGGATAGTGATCGAGA | 0.33
